These results are taken from ChEMBL document CHEMBL2218924, “A broad activity screen in support of a chemogenomic map for kinase signalling research and drug discovery” (Biochem J, 2013).

Assay [1] concerns the target Tyrosine-protein kinase SYK (Homo sapiens) (UniProt P43405). Particulars: at 10 µM.
Assay [2] deals with T1, Mitogen-activated protein kinase kinase kinase 7 (Homo sapiens) (UniProt O43318).
T1 sequence (whole entry): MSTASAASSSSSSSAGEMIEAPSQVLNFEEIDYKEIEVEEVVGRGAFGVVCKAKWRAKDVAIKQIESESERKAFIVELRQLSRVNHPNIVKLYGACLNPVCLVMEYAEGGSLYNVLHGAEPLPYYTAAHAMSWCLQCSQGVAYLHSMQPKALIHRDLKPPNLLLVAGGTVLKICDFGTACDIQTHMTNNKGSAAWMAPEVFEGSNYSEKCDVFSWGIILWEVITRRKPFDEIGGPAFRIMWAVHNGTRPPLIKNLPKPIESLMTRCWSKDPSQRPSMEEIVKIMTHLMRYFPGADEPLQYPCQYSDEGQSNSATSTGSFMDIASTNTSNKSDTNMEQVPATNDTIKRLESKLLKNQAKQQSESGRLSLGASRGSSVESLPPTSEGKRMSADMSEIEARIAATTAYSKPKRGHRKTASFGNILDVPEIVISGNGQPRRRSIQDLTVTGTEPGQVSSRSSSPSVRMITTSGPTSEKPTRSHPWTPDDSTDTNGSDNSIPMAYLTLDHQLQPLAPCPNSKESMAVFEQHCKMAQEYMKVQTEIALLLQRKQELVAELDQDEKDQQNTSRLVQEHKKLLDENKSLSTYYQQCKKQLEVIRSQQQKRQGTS
Particulars: at 1 µM.

Assay [3] has as its target T1, Mitogen-activated protein kinase kinase kinase 7 (Homo sapiens). The note with it: at 10 µM.
Assay [4] addresses T2, Serine/threonine-protein kinase TAO1 (Homo sapiens) (UniProt Q7L7X3).
T2 sequence (whole entry): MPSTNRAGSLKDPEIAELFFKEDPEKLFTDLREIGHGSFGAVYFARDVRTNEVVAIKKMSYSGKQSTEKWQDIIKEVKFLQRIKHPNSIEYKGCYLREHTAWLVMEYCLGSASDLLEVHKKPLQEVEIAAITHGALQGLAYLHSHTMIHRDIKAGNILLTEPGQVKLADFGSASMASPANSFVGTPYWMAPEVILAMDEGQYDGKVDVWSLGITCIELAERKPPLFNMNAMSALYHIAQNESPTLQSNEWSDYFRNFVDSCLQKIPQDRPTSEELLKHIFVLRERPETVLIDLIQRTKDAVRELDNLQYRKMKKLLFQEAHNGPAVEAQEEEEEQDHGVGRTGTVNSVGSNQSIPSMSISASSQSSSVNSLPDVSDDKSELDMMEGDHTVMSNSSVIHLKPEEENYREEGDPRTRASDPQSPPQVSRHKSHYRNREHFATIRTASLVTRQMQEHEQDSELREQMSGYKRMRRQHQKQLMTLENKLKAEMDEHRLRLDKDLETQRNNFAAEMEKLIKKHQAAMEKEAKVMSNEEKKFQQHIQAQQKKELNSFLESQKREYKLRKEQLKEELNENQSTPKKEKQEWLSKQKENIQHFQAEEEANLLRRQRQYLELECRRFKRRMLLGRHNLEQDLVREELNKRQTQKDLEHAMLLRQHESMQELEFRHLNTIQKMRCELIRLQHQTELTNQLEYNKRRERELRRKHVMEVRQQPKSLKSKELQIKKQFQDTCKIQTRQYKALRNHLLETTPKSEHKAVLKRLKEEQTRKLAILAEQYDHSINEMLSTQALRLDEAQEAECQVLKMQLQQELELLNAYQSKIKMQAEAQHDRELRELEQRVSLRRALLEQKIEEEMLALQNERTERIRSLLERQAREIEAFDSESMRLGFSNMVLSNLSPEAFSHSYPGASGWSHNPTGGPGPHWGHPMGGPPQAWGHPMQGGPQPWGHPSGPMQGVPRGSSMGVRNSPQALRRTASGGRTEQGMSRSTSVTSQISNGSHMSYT
Particulars: at 1 µM.

Assay [5] deals with T2, Serine/threonine-protein kinase TAO1 (Homo sapiens). The note with it: at 10 µM.
Assay [6] addresses T3, Serine/threonine-protein kinase TAO2 (Homo sapiens) (UniProt Q9UL54).
T3 sequence (whole entry): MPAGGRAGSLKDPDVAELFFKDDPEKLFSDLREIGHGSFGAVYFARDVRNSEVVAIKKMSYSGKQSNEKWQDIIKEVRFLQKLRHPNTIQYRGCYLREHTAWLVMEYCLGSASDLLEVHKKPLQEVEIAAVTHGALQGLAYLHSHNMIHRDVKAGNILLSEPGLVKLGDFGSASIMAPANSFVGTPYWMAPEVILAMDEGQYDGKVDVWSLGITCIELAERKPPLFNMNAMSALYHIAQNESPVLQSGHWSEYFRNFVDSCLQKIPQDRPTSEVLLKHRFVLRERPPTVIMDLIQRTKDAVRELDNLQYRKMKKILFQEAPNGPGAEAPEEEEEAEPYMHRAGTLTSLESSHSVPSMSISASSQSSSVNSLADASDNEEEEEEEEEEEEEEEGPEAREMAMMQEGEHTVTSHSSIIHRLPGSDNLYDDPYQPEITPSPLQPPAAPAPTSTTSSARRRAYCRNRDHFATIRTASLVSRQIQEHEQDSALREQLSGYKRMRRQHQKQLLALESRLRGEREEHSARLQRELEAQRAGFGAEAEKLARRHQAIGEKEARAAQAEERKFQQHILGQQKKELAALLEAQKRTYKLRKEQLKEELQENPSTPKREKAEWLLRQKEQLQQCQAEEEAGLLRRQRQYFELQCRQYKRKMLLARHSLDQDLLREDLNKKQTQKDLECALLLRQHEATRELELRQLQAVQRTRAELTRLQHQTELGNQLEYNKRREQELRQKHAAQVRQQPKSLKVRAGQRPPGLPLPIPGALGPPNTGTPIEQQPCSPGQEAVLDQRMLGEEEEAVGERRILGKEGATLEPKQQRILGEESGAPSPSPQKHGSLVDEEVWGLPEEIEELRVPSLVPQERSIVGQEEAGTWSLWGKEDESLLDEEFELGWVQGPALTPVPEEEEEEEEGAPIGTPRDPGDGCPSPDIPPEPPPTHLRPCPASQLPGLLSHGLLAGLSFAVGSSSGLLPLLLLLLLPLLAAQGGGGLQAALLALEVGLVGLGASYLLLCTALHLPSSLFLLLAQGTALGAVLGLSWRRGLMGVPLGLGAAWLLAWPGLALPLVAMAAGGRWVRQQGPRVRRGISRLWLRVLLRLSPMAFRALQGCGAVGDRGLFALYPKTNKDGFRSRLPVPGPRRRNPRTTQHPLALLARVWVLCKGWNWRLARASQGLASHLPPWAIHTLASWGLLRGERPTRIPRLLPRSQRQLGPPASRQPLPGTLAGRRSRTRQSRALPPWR
The note with it: at 1 µM.

The target in assay [7] is T3, Serine/threonine-protein kinase TAO2 (Homo sapiens). The note with it: at 10 µM.
For assay [8], the target named is T4, Serine/threonine-protein kinase TAO3 (Homo sapiens) (UniProt Q9H2K8).
T4 sequence (whole entry): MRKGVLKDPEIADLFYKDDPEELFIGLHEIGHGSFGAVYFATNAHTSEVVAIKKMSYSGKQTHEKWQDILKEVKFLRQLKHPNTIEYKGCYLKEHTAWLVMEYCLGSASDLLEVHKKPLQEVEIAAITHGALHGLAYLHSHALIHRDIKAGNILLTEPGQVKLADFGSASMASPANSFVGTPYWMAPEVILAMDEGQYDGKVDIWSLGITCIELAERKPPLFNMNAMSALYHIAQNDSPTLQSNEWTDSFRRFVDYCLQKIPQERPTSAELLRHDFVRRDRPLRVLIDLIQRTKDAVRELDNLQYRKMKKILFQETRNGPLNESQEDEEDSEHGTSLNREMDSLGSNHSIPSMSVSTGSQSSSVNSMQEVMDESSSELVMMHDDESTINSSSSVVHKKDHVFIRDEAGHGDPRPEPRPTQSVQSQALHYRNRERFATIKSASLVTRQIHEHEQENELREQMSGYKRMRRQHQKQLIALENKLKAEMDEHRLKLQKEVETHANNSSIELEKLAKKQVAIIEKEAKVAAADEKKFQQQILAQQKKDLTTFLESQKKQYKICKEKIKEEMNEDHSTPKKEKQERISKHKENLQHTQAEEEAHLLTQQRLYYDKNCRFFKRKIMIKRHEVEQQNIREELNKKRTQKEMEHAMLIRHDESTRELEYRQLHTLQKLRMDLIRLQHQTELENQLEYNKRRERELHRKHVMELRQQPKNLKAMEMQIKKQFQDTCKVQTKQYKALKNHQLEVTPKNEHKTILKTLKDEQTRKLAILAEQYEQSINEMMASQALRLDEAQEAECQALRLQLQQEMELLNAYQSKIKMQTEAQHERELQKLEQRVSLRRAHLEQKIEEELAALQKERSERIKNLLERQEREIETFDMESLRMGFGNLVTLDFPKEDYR
Particulars: at 1 µM.

Assay [9] deals with T4, Serine/threonine-protein kinase TAO3 (Homo sapiens). Particulars: at 10 µM.
Assay [10] has as its target T5, Serine/threonine-protein kinase TBK1 (Homo sapiens) (UniProt Q9UHD2).
T5 sequence (whole entry): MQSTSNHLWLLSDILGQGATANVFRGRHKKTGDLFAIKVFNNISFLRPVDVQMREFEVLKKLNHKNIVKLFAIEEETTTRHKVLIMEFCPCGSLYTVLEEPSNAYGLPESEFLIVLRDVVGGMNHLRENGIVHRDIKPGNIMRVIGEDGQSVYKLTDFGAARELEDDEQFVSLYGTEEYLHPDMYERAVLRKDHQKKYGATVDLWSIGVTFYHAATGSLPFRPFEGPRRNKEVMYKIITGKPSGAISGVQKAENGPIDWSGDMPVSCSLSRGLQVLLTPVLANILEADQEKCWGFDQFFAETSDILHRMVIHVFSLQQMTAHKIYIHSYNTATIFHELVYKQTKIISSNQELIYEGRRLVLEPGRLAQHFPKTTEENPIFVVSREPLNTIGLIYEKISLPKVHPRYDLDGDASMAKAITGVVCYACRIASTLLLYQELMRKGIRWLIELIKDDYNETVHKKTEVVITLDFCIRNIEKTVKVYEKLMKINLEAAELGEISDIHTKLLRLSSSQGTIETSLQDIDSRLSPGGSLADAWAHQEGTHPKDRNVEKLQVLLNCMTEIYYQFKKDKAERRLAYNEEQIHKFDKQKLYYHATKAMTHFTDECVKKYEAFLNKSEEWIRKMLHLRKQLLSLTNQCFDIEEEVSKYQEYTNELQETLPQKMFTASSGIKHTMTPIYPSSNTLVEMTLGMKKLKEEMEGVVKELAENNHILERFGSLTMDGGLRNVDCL
Particulars: at 1 µM.

As to `CNc1cc2c(Nc3cccc(Br)c3)ncnc2cn1`, the residual activity amounted to 90% in [1]; 91% in assay [2]; 90% in [3]; 100% in [4]; 81% in assay [5]; 110% in assay [6]. In addition, the residual activity in [7] is 75%; in [8], 95%; in assay [9], 90%; in assay [10], 79%.
